# Experimental data taken from PubChem BioAssay (Tox21).
# Unmarked numbers belong to inactive results. Activity calls are given as the source filed them. Calls come from the whole dose curve; as a rule, active = well fitted curve in the direction sought with a large enough effect in the repeat runs; inconclusive = weak or mixed curves; inactive = flat fitted curve, though single readings scatter. Starred links: 1 amine or outer side, 2 acyl side, 3 side chain; linkers in the order of their positions; H or OH if unused. Positions of bridges follow the written chain, without caps; N, C: chain ends. Non-standard residues stand in square brackets, D forms with d. Residues, ends and D or L forms follow the SMILES beside them. *: point of attachment. X5 = NC1=N[C@@H]([C@H](N[*:1])C(=O)[*:2])C[C@H](O)N1; ΔAla(Z-3-ureido) = NC(=O)N/C=C(\N)C(=O)O; β3hOrn = NCCC[C@H](N)CC(=O)*; Orn = NCCC[C@H](N)C(=O)O; Dap = NC[C@H](N)C(=O)O; Mpa = O=C(O)CCS
# Test: qHTS assay to test for compound auto fluorescence at 535 nm (green) in HEK293 cells (AID 720680)
# Details: green autofluorescence 485/535 nm; series mostly up to 46 µM; fluorescence, % of fluorescein: at the top concentration
# % is set by controls: 0 for no effect and ±100 for the full control effect.
SMILES,Potency,"fluorescence, % of fluorescein"
COCC1=C(C(=O)OC(C)OC(=O)OC(C)C)N2C(=O)[C@@H](NC(=O)/C(=N\OC)c3csc(N)n3)[C@H]2SC1 (some centres undefined),inactive,
CO[C@@H]1[C@@H](O[C@@H]2O[C@H](C)[C@@H](O[C@H]3C[C@@](C)(O)[C@@H](OC(=O)CC(C)C)[C@H](C)O3)[C@H](N(C)C)[C@H]2O)[C@@H](CC=O)C[C@@H](C)[C@@H](O)/C=C/C=C/C[C@@H](C)OC(=O)C[C@H]1O,inactive,
CC(=O)O[C@H]1C[C@@H]2CC[C@@H]3[C@H](CC[C@@]4(C)[C@H]3C[C@H](N3CC[N+](C)(C)CC3)[C@@H]4OC(C)=O)[C@@]2(C)C[C@@H]1N1CC[N+](C)(C)CC1,,0.107%
NCCC[C@H](N)CC(=O)N[C@H]1CNC(=O)[C@H]([C@H]2C[C@H](O)NC(N)=N2)NC(=O)/C(=C/NC(N)=O)NC(=O)[C@H](CO)NC(=O)[C@H](CO)NC1=O (β3hOrn-[Dap]SS[ΔAla(Z-3-ureido)][X5]; lactam 1-C),,0.0162%
CCOc1ccc(C[C@H]2NC(=O)CCSSC[C@@H](C(=O)N3CCC[C@H]3C(=O)N[C@@H](CCCN)C(=O)NCC(N)=O)NC(=O)[C@H](CC(N)=O)NC(=O)[C@H]([C@@H](C)O)NC(=O)[C@H]([C@@H](C)CC)NC2=O)cc1 ([Mpa][dY](Et)ITNCP[Orn]G-NH2; disulfide 1-6),,-0.0087%
O=P(O)(O)C(O)(Cc1cnc2ccccn12)P(=O)(O)O,,-0.0122%
OCC(O)COc1ccc(Cl)cc1 (centres undefined),,0.024%
CCCCCCCCCCCCCCCC(=O)OC[C@@H](NC(=O)C(Cl)Cl)[C@H](O)c1ccc([N+](=O)[O-])cc1,,-0.0964%
NC(=O)Oc1ccc(Cc2ccccc2)cc1,,0.0991%
CCCC(CCC)C(N)=O,,-0.0496%
CC1CC(OC(=O)C(O)c2ccccc2)CC(C)(C)C1 (centres undefined),,0.0782%
OC(CN1CCCCC1)c1cc(-c2ccccc2)on1 (centres undefined),,0.0015%
CCC(c1ccccc1)c1noc(CCN(CC)CC)n1 (centres undefined),,0.0181%
O=S(O)CNc1ccc(S(=O)(=O)c2ccc(NCS(=O)O)cc2)cc1,,0.0019%
C=CCN1CCCC1CNC(=O)c1cc(S(N)(=O)=O)cc(OC)c1OC (centres undefined),,-0.112%
CCCCCCCCCCCCCCCCCC(=O)OCCO,,-0.0816%
CCCCCCCCCCCCCCCCCCCCCC(=O)Nc1ccn([C@@H]2O[C@H](CO)[C@@H](O)[C@@H]2O)c(=O)n1,,-0.349%

SMILES,Potency,"fluorescence, % of fluorescein"
CCCCOC(=O)C(=O)Nc1cccc(-c2nn[nH]n2)c1,,0.0267%
CCOC(=O)[C@H](CCc1ccccc1)N[C@H]1CCCN2CCC[C@@H](C(=O)O)N2C1=O,,-0.0045%
CC(C)CN(C[C@@H](O)[C@H](Cc1ccccc1)NC(=O)O[C@@H]1CCOC1)S(=O)(=O)c1ccc(N)cc1,,-0.0125%
O.O=C([O-])CC([S-])C(=O)[O-].[Au+].[Na+].[Na+] (centres undefined),,-0.0524%
O=P(O)(O)C(Sc1ccc(Cl)cc1)P(=O)(O)O,,-0.164%
O=C(CCCN1CCC(C(=O)c2ccc(F)cc2)CC1)c1ccc(F)cc1,,0.153%
C[C@H]1C[C@H]2[C@@H]3CCC4=CC(=O)C=C[C@]4(C)[C@@]3(F)[C@@H](O)C[C@]2(C)[C@@]1(O)C(=O)CCl,,-0.0183%
CC#CCC(C)[C@H](O)/C=C/[C@@H]1[C@H]2C/C(=C/CCCC(=O)O)C[C@H]2C[C@H]1O (some centres undefined),,-0.0079%
NCCC[C@H](N)C(=O)O,,0.0048%
CN1[C@@H]2CCC[C@H]1CC(NC(=O)c1nn(C)c3ccccc13)C2 (some centres undefined),,0.0403%
CS(=O)(=O)NC(=O)CCC/C=C\C[C@H]1C(=O)C[C@@H](O)[C@@H]1/C=C/[C@H](O)COc1ccccc1,,-0.0061%
OC[C@@H](O)C(O)[C@H](O)CO,,0.0404%
N[C@@H](C(=O)N[C@@H]1C(=O)N2C(C(=O)O)=C(CSc3cn[nH]n3)CS[C@H]12)c1ccc(O)cc1,,0.123%
CC1(C)S[C@@H]2[C@H](NC(=O)Cc3ccccc3)C(=O)N2[C@H]1C(=O)O,,-0.0201%
COC(=O)[C@H]1[C@H]2C[C@@H]3c4[nH]c5cc(OC)ccc5c4CCN3C[C@H]2C[C@@H](OC(=O)/C=C/c2cc(OC)c(OC)c(OC)c2)[C@@H]1OC,,0.301% [at 18.6 µM]
Cn1nnnc1SCC1=C(C(=O)O)N2C(=O)[C@@H](NC(=O)[C@H](OC=O)c3ccccc3)[C@H]2SC1,,0.189%
CC(C)(C)CC(=O)OCC(=O)[C@@]12OC(C)(C)O[C@@H]1C[C@H]1[C@@H]3CCC4=CC(=O)C=C[C@]4(C)[C@@]3(F)[C@@H](O)C[C@@]12C,,0.0865%
